The results in this text go back to PubChem BioAssay (NCI).

Molecules are shown by their SMILES. Compounds without any hit were thinned out: in the full panel of roughly 83,000, 20% have a hit.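 For each line, cells grew in 96-well plates with the test compound present at a single concentration for 48 hours.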 Values without a mark were called inactive. The source made the active and inactive calls. Rule for the calls: active = growth percent below 10; inactive = the rest.

Assay in all cases: NCI-60 one-dose screen, 48 h (100 = growth as untreated, 0 = no growth, -100 = all killed)
What all share (conditions): 10 µM unless noted

For assay [1], the system named is HCT-15 colon.
For assay [2], the system named is HT29 colon.
Assay [3] deals with U251 CNS.
Assay [4] has as its system PC-3 prostate.
In assay [5] the test system is SK-MEL-5 melanoma.
The test system of assay [6] is UACC-62 melanoma.
Assay [7] has as its system LOX IMVI melanoma.
Assay [8] concerns SK-MEL-28 melanoma.
Assay [9] relates to SK-MEL-2 melanoma.
Assay [10] relates to EKVX NSCLC.
In assay [11] the test system is SN12C renal.
Assay [12] concerns UO-31 renal.
Assay [13] relates to TK-10 renal.
Assay [14] deals with ACHN renal.
For assay [15], the system named is CAKI-1 renal.
The test system of assay [16] is CCRF-CEM leukemia.
Assay [17] deals with MOLT-4 leukemia.
Assay [18] relates to SNB-19 CNS.
Assay [19] has as its system A498 renal.

Take `COc1cc2nc(-c3ccc(C(F)(F)F)cc3)cc(OCCN3CCC(O)CC3)c2cc1OC`: the growth in assay [1] was 53.8%; in assay [2], 47%; in assay [3], 69.2%; in assay [4], 71.8%; in assay [5], 68%; in [6], 84.5%. The growth in [7] was -20.6% (active); in [8] it was 80.7%; in assay [9] it was 103%; in assay [10], 61.9%; in assay [11], 57.5%; in assay [12], 52.4%. The growth was 86.1% in assay [13]; 75.5% in [14]; 34.6% in assay [15]; 84.8% in [16]; 77% in assay [17].
As for `O=S(=O)(NCCNc1nccc(-c2c(-c3ccc(F)c(O)c3)nc3occn23)n1)c1ccccc1`, the growth is 76.6% in assay [1]; 61.5% in assay [2]; 73.8% in assay [18]; 60.4% in assay [3]; 55.8% in [4]; 22.8% in assay [5]. The growth in assay [6] is 6.23% (active); in assay [7], 33.7%; in assay [8] it was 27.3%; in assay [9], 17%; in [10] it was 81.6%; in assay [11], 48.8%. Further, the growth is 35.2% in assay [12]; 121% in [13]; 33.9% in assay [14]; 44.1% in assay [15]; 103% in assay [19]; 38.5% in assay [16]. The growth in assay [17] was 47.8%.
Regarding `C=C(C)[C@@H]1CC[C@]2(C=O)CC[C@]3(C)[C@H](CC[C@@H]4[C@@]5(C)CCCNC(C)(C)[C@@H]5CC[C@]43C)[C@@H]12`, the growth in [1] is 34.3%; in [2], 14%; in assay [18], 84.6%; in assay [3], 50.4%; in assay [4] it was 48%; in assay [5], 66%. The growth in assay [6] is 69.9%; in assay [7], 84.9%; in [8], 96.7%; in assay [9], 89.5%; in assay [10], 96.6%; in assay [11] it was 74.1%. In addition, the growth is 69% in [12]; 88.1% in assay [14]; 89.4% in [15]; 59.7% in [16]; 49.1% in [17].
Turning to `Cc1n[nH]c(C)c1-c1c(C)n[nH]c1C`, the growth in assay [1] was -13.6% (active); in assay [2], 7.37% (active); in [18] it was 28.3%; in [3], 1.27% (active); in assay [4] it was 17.8%; in assay [5], 0.89% (active). Moreover, the growth in [6] is 7.89% (active); in [7] it was -64.3% (active); in assay [8], 11.9%; in assay [9] it was 29.9%; in [10], 18.2%; in assay [11], 9.52% (active). In addition, the growth in assay [12] was -0.471% (active); in assay [13] it was 13%; in assay [14], -47.7% (active); in assay [15], -36% (active); in assay [16], 12.3%; in [17], 0.721% (active).
As to `CCN(CC)CCCC(Nc1c2ccc(Cl)cc2nc2ccc(OC)cc12)c1ccc(Cl)cc1` (stereo not given), the growth in [1] is -54.7% (active); in assay [2], -49.6% (active); in [18], 6.15% (active); in assay [3], -85.9% (active); in assay [5], -93.7% (active); in assay [6] it was -70.6% (active). Moreover, the growth in assay [7] is -83.3% (active); in [8], -88.7% (active); in assay [9], -78.7% (active); in assay [10] it was 53.1%; in assay [11] it was 36.3%; in assay [12], 28.2%. Further, the growth in assay [13] is -60.4% (active); in assay [14] it was -33.7% (active); in assay [15], -36.9% (active); in assay [19], 38.2%; in [16] it was -7.24% (active); in assay [17] it was -20.9% (active).
Turning to `Cc1ccc(/C=C/C(=O)c2ccc(N)cc2)c(C)c1`, the growth in assay [1] was 18.6%; in [2], 60.9%; in assay [18], 85.7%; in assay [3] it was 54.1%; in assay [4], 91.6%; in assay [5], 96%. The growth is 86.8% in assay [6]; -91.5% (active) in assay [7]; 105% in assay [8]; 99% in [9]; 109% in assay [10]; 4.51% (active) in [11]. The growth in assay [12] is 11.7%; in [13] it was 106%; in assay [14], 39.3%; in assay [15] it was 84.1%; in assay [19], 97.3%; in assay [16] it was -45.3% (active). Moreover, the growth in [17] is -41.1% (active).
On to `C#Cc1cccc(NC(=O)Nc2cccc(N=C=S)c2)c1`, for which the growth in assay [1] was 105% [8.25 µM]; in assay [2], 113% [8.25 µM]; in assay [18], 96.6% [8.25 µM]; in [3], 96.9% [8.25 µM]; in assay [4], 94.6% [8.25 µM]; in assay [5] it was 95.7% [8.25 µM]. Also, the growth in assay [7] was 102% [8.25 µM]; in assay [8] it was 103% [8.25 µM]; in assay [9] it was 109% [8.25 µM]; in [10], 99.7% [8.25 µM]; in assay [11], 97.6% [8.25 µM]; in assay [12], 87.7% [8.25 µM]. Moreover, the growth in assay [13] was 119% [8.25 µM]; in assay [14], 103% [8.25 µM]; in assay [15] it was 94.7% [8.25 µM]; in assay [19] it was 85% [8.25 µM]; in assay [16], 96.1% [8.25 µM]; in [17] it was 97.8% [8.25 µM].
On to `O=C1NC(=S)NC(=O)C1=Cc1cccc(C=C2C(=O)NC(=S)NC2=O)c1`, for which the growth is 105% in [1]; 104% in assay [2]; 98.9% in [18]; 114% in assay [3]; 104% in assay [4]; 100% in [5]. The growth in assay [6] was 101%; in assay [7], 102%; in assay [8], 110%; in [9] it was 108%; in assay [10], 99.9%; in assay [11] it was 95.3%. Also, the growth in assay [12] was 91%; in assay [13], 104%; in assay [14], 113%; in assay [15], 93.9%; in assay [19], 93.1%; in [16], 99.3%. Further, the growth in [17] was 102%.
